From PubChem BioAssay AID1159580 (chemical genetic matrix, 2015)
Where “and” joins values, the source holds several entries; their conditions need not be identical. Identical values can stand only once. In all, about 5,500 compounds went through this assay and about 2,000 (36%) were called active. Roughly 18% stayed inconclusive and do not appear here. No stated cut-off is given here; in the data, active means normalized growth mostly below about 0.91 (no sharp cut-off); inconclusive means no clear call, values can overlap the other calls; inactive means mostly above about 0.92. The list shows a part of the results.

Assay: chemical genetic growth profiling, strain panel (AID 1159580);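 further: tested at 20 µM; growth read once vehicle control cultures reached saturation at 30 °C; 1 = growth at the plate median or of vehicle wells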
Conditions: S. cerevisiae deletion strains, growth OD

Measured: normalized growth

CCc1cccc2c3c([nH]c12)C(CC)(CC(=O)O)OCC3 (stereo not given)
inactive: locus YAL013W, strain DEP1, stronger effect = lower value 1.01 and 1.02 | locus YAL021C, strain ccr4, stronger effect = lower value 1.01 | locus YAL026C, strain drs2, stronger effect = lower value 0.983 | locus YAL030W, strain snc1, stronger effect = lower value 1 | locus YAL040C, strain CLN3, stronger effect = lower value 0.976 | locus YBL061C, strain skt5, stronger effect = lower value 0.979 | locus YBR009C, strain hhf1, stronger effect = lower value 1 | locus YBR021W, strain FUR4, stronger effect = lower value 1.01 | locus YBR023C, strain chs3, stronger effect = lower value 0.968 | locus YBR171W, strain sec66, stronger effect = lower value 0.959 | locus YBR229C, strain ROT2, stronger effect = lower value 1.01 | locus YBR231C, strain swc5, stronger effect = lower value 0.989 | locus YBR279W, strain paf1, stronger effect = lower value 0.987 | locus YCL011C, strain gbp2, stronger effect = lower value 1 | locus YCL016C, strain dcc1, stronger effect = lower value 1 | locus YCL029C, strain bik1, stronger effect = lower value 1.01 | locus YCL061C, strain MRC1 (second series), stronger effect = lower value 0.995 | locus YCL069W, strain vba3, stronger effect = lower value 0.976 | locus YCR088W, strain abp1, stronger effect = lower value 0.983 | locus YDL005C, strain med2, stronger effect = lower value 0.971 | locus YDL035C, strain GPR1, stronger effect = lower value 1 | locus YDL040C, strain nat1, stronger effect = lower value 0.976 | locus YDL074C, strain BRE1, stronger effect = lower value 1.02 | locus YDL101C, strain DUN1, stronger effect = lower value 1.02 | locus YDL134C, strain PPH21, stronger effect = lower value 1.01 | locus YDL185W, strain tfp1, stronger effect = lower value 1.01 | locus YDL192W, strain arf1, stronger effect = lower value 1.01 | locus YDR001C, strain nth1, stronger effect = lower value 0.966 | locus YDR069C, strain doa4, stronger effect = lower value 0.976 | locus YDR101C, strain arx1, stronger effect = lower value 1 | locus YDR137W, strain rgp1, stronger effect = lower value 0.964 | locus YDR150W, strain NUM1, stronger effect = lower value 1 and 0.999 | locus YDR159W, strain sac3, stronger effect = lower value 0.976 | locus YDR162C, strain NBP2, stronger effect = lower value 1.01 | locus YDR195W, strain ref2 0.896 | locus YDR297W, strain sur2, stronger effect = lower value 0.985 | locus YDR318W, strain mcm21, stronger effect = lower value 1.02 | locus YDR334W, strain swr1, stronger effect = lower value 0.951 | locus YDR335W, strain msn5, stronger effect = lower value 0.968 | locus YDR363W, strain ESC2, stronger effect = lower value 1.05 | locus YDR388W, stronger effect = lower value 1.01 | locus YDR392W, strain spt3, stronger effect = lower value 1.03 | locus YDR502C, strain sam2, stronger effect = lower value 0.986 | locus YEL003W, strain gim4, stronger effect = lower value 0.964 | locus YEL037C, strain rad23, stronger effect = lower value 0.968 | locus YEL061C, strain CIN8 (second series), stronger effect = lower value 0.965 | locus YEL061C, strain CIN8, stronger effect = lower value 1 | locus YER002W, strain NOP16, stronger effect = lower value 0.979 | locus YER015W, strain faa2, stronger effect = lower value 0.973 | locus YER016W, strain bim1, stronger effect = lower value 0.984 | locus YER110C, stronger effect = lower value 1 | locus YER111C, strain swi4, stronger effect = lower value 0.968 | locus YER155C, strain BEM2 (second series), stronger effect = lower value 0.979 | locus YER155C, strain BEM2, stronger effect = lower value 1.01 | locus YER167W, strain BCK2, stronger effect = lower value 1.01 | locus YFR010W, strain ubp6, stronger effect = lower value 0.984 | locus YGL078C, strain dbp3, stronger effect = lower value 0.99 | locus YGL086W, strain mad1, stronger effect = lower value 1.01 | locus YGL167C, strain pmr1, stronger effect = lower value 0.957 | locus YGL173C, strain kem1, stronger effect = lower value 0.993 | locus YGL227W, strain vid30, stronger effect = lower value 0.987 | locus YGL240W, strain doc1, stronger effect = lower value 0.982 | locus YGL248W, strain PDE1, stronger effect = lower value 1.01 | locus YGL253W, strain hxk2, stronger effect = lower value 0.98 | locus YGR078C, strain PAC10, stronger effect = lower value 1.02 | locus YGR135W, strain pre9, stronger effect = lower value 1 | locus YGR229C, strain SMI1, stronger effect = lower value 0.995 | locus YGR252W, strain gcn5, stronger effect = lower value 1 | locus YHR013C, strain ard1, stronger effect = lower value 0.985 | locus YHR027C, strain rpn1, stronger effect = lower value 0.997 | locus YHR030C, strain SLT2, stronger effect = lower value 1.01 and 0.971 | locus YHR079C, strain IRE1 (second series), stronger effect = lower value 1.01 | locus YHR079C, strain IRE1, stronger effect = lower value 0.965 | locus YHR094C, strain hxt1, stronger effect = lower value 1.01 | locus YHR129C, strain ARP1, stronger effect = lower value 1.01 | locus YHR142W, strain chs7, stronger effect = lower value 0.986 | locus YHR200W, strain rpn10, stronger effect = lower value 1 | locus YIL066C, strain RNR3, stronger effect = lower value 1.01 | locus YIL073C, strain SPO22, stronger effect = lower value 1.02 | locus YIL125W, strain kgd1, stronger effect = lower value 0.992 | locus YIR030C, strain dcg1, stronger effect = lower value 0.997 | locus YJL092W, strain hpr5, stronger effect = lower value 0.982 | locus YJL095W, strain BCK1 (second series), stronger effect = lower value 0.987 | locus YJL095W, strain BCK1, stronger effect = lower value 1.05 and 0.971 | locus YJL115W, strain asf1, stronger effect = lower value 0.98 | locus YJL129C, strain trk1, stronger effect = lower value 0.934 | locus YJL134W, strain LCB3, stronger effect = lower value 1.01 | locus YJL154C, strain vps35, stronger effect = lower value 0.981 | locus YJL164C, strain tpk1, stronger effect = lower value 1.01 | locus YJL166W, strain qcr8, stronger effect = lower value 0.984 | locus YJL168C, strain set2, stronger effect = lower value 1 | locus YJL187C, strain SWE1 (second series), stronger effect = lower value 1.03 | locus YJR043C, strain POL32, stronger effect = lower value 1.01 | locus YJR066W, strain TOR1, stronger effect = lower value 0.916 | locus YJR075W, strain HOC1, stronger effect = lower value 1.02
